Experimental data taken from PubChem BioAssay (NCATS).
Records with an inconclusive call do not appear. The source made the active and inactive calls. Calls follow the shape of the dose curve; as a rule, active = well fitted curve in the direction sought with a large enough effect; inconclusive = small, poorly fitted or top-dose-only effect, or another doubt; inactive = no such curve, though single readings can be large; an effect the other way counts as inactive or inconclusive.

What was measured:
[1] = qHTS for Inhibitors of the vitamin D receptor (VDR): Hit Validation using a Texas Red Assay (AID 602201); also: potency is read from the fitted curve at half-maximal effect
How it was run: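 Fluorescence polarization (Ex 595/Em 615 nm) of Texas Red (7 nM) with 1.5 uM VDR-LBD and LG19078 (final concentrations). Compounds were incubated for 2 hours at room temperature.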

[2] = target: Rap guanine nucleotide exchange factor 3 (Homo sapiens) (UniProt O95398); assay: Confirmatory qHTS for agonist of cAMP-regulated guanine nucleotide exchange factor 3 (EPAC1) (AID 1645881);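 also: EPAC1 catalysed release of BODIPY-GDP from Rap1B seen as fluorescence loss; 100% = effect of cAMP agonist control; nearly all actives have a fitted effect of over 75% in size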
Sequence of Rap guanine nucleotide exchange factor 3 (Homo sapiens) (O95398 whole entry, looked up): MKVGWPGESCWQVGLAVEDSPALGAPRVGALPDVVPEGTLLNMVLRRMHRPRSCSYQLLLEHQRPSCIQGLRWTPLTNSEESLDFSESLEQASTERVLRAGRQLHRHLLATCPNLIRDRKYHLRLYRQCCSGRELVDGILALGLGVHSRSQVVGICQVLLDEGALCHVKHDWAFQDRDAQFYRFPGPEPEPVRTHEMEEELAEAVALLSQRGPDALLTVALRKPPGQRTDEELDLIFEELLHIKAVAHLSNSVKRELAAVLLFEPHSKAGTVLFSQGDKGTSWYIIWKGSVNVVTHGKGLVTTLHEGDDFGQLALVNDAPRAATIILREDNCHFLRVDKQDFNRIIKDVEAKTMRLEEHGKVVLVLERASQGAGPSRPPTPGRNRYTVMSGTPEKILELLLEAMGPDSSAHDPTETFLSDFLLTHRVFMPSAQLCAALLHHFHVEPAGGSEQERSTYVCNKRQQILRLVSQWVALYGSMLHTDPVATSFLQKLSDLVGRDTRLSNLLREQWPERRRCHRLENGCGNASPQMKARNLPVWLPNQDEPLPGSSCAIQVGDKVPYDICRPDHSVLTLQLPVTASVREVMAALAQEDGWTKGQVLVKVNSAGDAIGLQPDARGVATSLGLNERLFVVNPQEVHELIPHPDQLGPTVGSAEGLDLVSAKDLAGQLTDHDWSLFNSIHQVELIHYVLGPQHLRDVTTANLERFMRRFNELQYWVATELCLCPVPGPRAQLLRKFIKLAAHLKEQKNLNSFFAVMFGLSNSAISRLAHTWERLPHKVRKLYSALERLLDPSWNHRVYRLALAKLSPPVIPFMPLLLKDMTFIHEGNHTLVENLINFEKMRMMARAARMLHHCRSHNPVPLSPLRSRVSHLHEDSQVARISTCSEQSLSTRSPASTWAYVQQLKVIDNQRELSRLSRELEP

[3] = target: Rap guanine nucleotide exchange factor 4 (Homo sapiens) (UniProt Q8WZA2); assay: Confirmatory qHTS for agonist of cAMP-regulated guanine nucleotide exchange factor 4 (EPAC2) (AID 1645884);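 also: nucleotide exchange releases bodipy-GDP from Rap1 and this lowers its fluorescence; % is scaled to controls: 0 for no effect and ±100 for the full control effect; nearly all actives have a fitted effect of over 65% in size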
Sequence of Rap guanine nucleotide exchange factor 4 (Homo sapiens) (Q8WZA2 whole entry, looked up): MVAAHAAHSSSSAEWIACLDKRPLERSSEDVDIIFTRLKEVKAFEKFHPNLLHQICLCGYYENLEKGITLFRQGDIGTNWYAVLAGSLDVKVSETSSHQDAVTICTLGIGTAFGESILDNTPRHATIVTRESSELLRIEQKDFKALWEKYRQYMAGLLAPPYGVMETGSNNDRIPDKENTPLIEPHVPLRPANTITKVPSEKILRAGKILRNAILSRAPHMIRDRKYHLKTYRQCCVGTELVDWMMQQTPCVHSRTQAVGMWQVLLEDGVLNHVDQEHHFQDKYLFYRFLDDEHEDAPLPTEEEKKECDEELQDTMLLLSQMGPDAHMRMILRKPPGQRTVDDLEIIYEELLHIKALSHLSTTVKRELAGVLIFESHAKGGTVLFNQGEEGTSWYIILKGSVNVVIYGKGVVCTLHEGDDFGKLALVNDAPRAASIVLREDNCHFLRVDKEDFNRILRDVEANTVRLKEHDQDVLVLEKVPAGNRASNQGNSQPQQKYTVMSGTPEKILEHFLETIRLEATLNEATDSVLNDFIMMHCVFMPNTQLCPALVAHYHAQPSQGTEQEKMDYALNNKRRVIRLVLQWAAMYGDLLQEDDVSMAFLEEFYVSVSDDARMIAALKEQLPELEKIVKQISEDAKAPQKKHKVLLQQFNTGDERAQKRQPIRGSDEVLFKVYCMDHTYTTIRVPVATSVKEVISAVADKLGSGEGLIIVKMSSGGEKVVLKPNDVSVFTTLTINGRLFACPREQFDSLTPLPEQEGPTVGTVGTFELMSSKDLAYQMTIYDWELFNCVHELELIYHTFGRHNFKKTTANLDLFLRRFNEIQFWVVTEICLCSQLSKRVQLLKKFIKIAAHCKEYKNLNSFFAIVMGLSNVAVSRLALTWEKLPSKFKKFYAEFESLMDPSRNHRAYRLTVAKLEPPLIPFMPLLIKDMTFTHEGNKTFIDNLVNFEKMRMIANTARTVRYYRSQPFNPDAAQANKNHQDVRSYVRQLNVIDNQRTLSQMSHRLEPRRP

[4] = target: Rap guanine nucleotide exchange factor 3 (Homo sapiens) (UniProt O95398); assay: Counterscreen qHTS for antagonist of cAMP-regulated guanine nucleotide exchange factor 3 (EPAC1) (AID 1645888);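 also: fluorescence loss as bound BODIPY-GDP is released from Rap1B; % of control where 0% means no effect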
How it was run: (§1)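 Measured: fluorescence of BODIPY-GDP bound to Rap1B, which falls as exchange proceeds. Conditions include 50 uM competing GDP, 5 and 30 min reads, and a later cAMP challenge for antagonist detection.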

[5] = target: Rap guanine nucleotide exchange factor 3 (Homo sapiens) (UniProt O95398); assay: Counterscreen qHTS for agonist of cAMP-regulated guanine nucleotide exchange factor 3 (EPAC1) (AID 1645889); also: % of control where 0% means no effect; nearly all actives have a fitted effect of over 40% in size
How it was run: as §1

O=C(NC1(O)C(=O)c2ccccc2C1=O)c1ccccc1
active: Potency [1] 6.31 µM
inactive: Potency [2] | Potency [3] | Potency [4]

N#Cc1c(-c2ccc(Cl)cc2)cc(-c2cccs2)nc1SCC(=O)O
inactive: Potency [2] | Potency [3] | Potency [4] | Potency [5]

O=C(Nc1ccccc1C(=O)Nc1nnc(C(F)(F)F)s1)c1ccccc1Cl
inactive: Potency [2] | Potency [3] | Potency [4] | Potency [5]

Cc1cccc(OC(=O)Nc2ccc(C(=O)O)c(O)c2)c1
inactive: Potency [2] | activation [3] -3.1% [at 17.1 µM, percent relative to cAMP agonist control] | activity change, negative = inhibition [4] -25.7% [at 30.8 µM] | activation [5] -3.96% [at 30.8 µM]

Oc1ccc(-c2cn3c(n2)SCC3)cc1O
inactive: Potency [2] | Potency [3] | Potency [4] | Potency [5]

CC1(c2ccccc2)CC(C)(C)N2C(=O)C(=O)c3cccc1c32 (centres undefined)
inactive: Potency [2] | activation [3] -2.11% [at 17.1 µM, percent relative to cAMP agonist control] | activity change, negative = inhibition [4] -4.27% [at 30.8 µM] | activation [5] 21.7% [at 30.8 µM]
